Results from PubChem BioAssay (NCI).
About 79,000 compounds went through this panel and 15% of them were active in at least one assay; those are over-represented in the sample as a whole. Active and inactive are the calls of the source. Rule as the data show it: active = growth inhibition above about 70%; inactive = the rest.

Legend:
[1] = NCI Yeast Anticancer Drug Screen. Data for the rad50 strain (AID 155);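 also: 0% = growth of vehicle-only cultures of the same strain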; conditions: S. cerevisiae rad50 strain growth inhibition, stronger effect = higher value
Outline: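 Yeast carrying a defined DNA repair defect were exposed to test compounds, and growth was compared with vehicle-treated controls to give percent inhibition.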

[2] = NCI Yeast Anticancer Drug Screen. Data for the mec2-1 strain (AID 157); conditions: S. cerevisiae mec2-1 strain, stronger effect = higher value
Outline: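 Cells of the genetically defined mec2-1 yeast strain are incubated with test compound. Inhibition of growth is calculated against vehicle-treated controls.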

[3] = NCI Yeast Anticancer Drug Screen. Data for the sgs1 mgt1 strain (AID 161);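 also: 0% = growth of cultures given vehicle only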; conditions: S. cerevisiae sgs1 mgt1 strain, stronger effect = higher value
Outline: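 Mutant yeast exposed to compound; growth scored against vehicle-only wells.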

[4] = NCI Yeast Anticancer Drug Screen. Data for the cln2 rad14 strain (AID 165);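 also: 0% = growth equal to vehicle treated cultures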; conditions: S. cerevisiae cln2 rad14 strain, stronger effect = higher value
Outline: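 The screen exposed genetically defined yeast (cln2 rad14) to test compounds and scored growth inhibition relative to vehicle-treated controls.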

[5] = NCI Yeast Anticancer Drug Screen. Data for the bub3 strain (AID 167); conditions: S. cerevisiae bub3 mutant strain, stronger effect = higher value
Outline: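 Compounds were applied to a genetically altered yeast strain carrying a cell-cycle control defect. Growth inhibition was scored against vehicle-treated controls.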

[6] = NCI Yeast Anticancer Drug Screen. Data for the mlh1 rad18 strain (AID 175); conditions: S. cerevisiae mlh1 rad18 strain growth inhibition, stronger effect = higher value
Outline: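 Compound-treated yeast growth, normalised to vehicle controls. Strain bears defined DNA repair mutations.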

[7] = at 5.0 µM (retest, dose inferred, filed as 0.5)
[8] = at 50.0 µM (retest, dose inferred, filed as 5.0)

Measured: growth inhibition

CO[C@@]12[C@@H]3N[C@@H]3CN1C1=C(C(=O)C(N(C)c3ccc(O)cc3)=C(C)C1=O)[C@@H]2COC(N)=O
inactive: [1]; [7] 21% | [1]; [8] 64% | [2]; [7] 24% | [3]; [7] -7% | [3]; [8] 44% | [3]; at 50.0 µM 68.4% | [4]; [7] 1% | [4]; [8] 62% | [4]; at 50.0 µM 65% | [5]; [7] -5% | [5]; [8] 30% | [5]; at 50.0 µM 53.2% | [6]; [7] 33%
active: [1]; at 50.0 µM 81.9% | [2]; [8] 70% | [2]; at 50.0 µM 76% | [6]; [8] 96% | [6]; at 50.0 µM 83.2%

O=C1c2ccccc2CCC1Br (configuration not stated)
inactive: [1]; [7] -20% | [2]; [7] 11% | [3]; [7] -3% | [4]; [7] -18% | [5]; [7] -27% | [6]; [7] -13%
active: [1]; [8] 99% | [1]; at 50.0 µM 99% | [2]; [8] 99% | [2]; at 50.0 µM 99.1% | [3]; [8] 98% | [3]; at 50.0 µM 99.2% | [4]; [8] 99% | [4]; at 50.0 µM 98.6% | [5]; [8] 99% | [5]; at 50.0 µM 98.7% | [6]; [8] 99% | [6]; at 50.0 µM 99%

Cc1c2ccncc2c(CN(CCCl)CCCl)c2c3ccccc3n(C)c12
active: [1]; [8] 98% | [1]; at 50.0 µM 90.3% | [2]; [8] 99% | [2]; at 50.0 µM 88.5% | [3]; [8] 86% | [3]; at 50.0 µM 85.2% | [4]; [8] 96% | [4]; at 50.0 µM 88.2% | [5]; [8] 80% | [5]; at 50.0 µM 82.1% | [6]; [8] 99% | [6]; at 50.0 µM 91.8%
inactive: [1]; [7] 10% | [2]; [7] 17% | [3]; [7] -25% | [4]; [7] 6% | [5]; [7] -10% | [6]; [7] 24%

O=C1[O][Hg][c]2c1cccc2[N+](=O)[O-]
active: [1]; [7] 99% | [1]; [8] 99% | [1]; at 50.0 µM 99.2% | [2]; [7] 100% | [2]; [8] 100% | [2]; at 50.0 µM 99.2% | [3]; [7] 100% | [3]; [8] 100% | [3]; at 50.0 µM 99.4% | [4]; [8] 98% | [4]; at 50.0 µM 97.6% | [5]; [7] 100% | [5]; [8] 100% | [5]; at 50.0 µM 99.4% | [6]; [7] 100% | [6]; [8] 99% | [6]; at 50.0 µM 99.2%
inactive: [4]; [7] 52%

O=[N+]([O-])c1ccc(N2CCOCC2)c2c1no[n+]2[O-]
inactive: [4]; [7] 55%
active: [1]; [7] 98% | [1]; [8] 99% | [1]; at 50.0 µM 90.9% | [2]; [7] 99% | [2]; [8] 100% | [2]; at 50.0 µM 94% | [3]; [7] 94% | [3]; [8] 99% | [3]; at 50.0 µM 89% | [4]; [8] 99% | [4]; at 50.0 µM 74% | [5]; [7] 91% | [5]; [8] 99% | [5]; at 50.0 µM 92.2% | [6]; [7] 98% | [6]; [8] 99% | [6]; at 50.0 µM 84.2%

CC[C@@]1(O)C[C@H](OC2CC(N(C)C)C(O)C(C)O2)c2c(cc3c(c2O)C(=O)c2c(O)ccc(O)c2C3=O)[C@H]1C(=O)OC (some centres not stated)
active: [1]; [7] 96% | [1]; [8] 98% | [1]; at 50.0 µM 91.1% | [2]; [7] 77% | [2]; [8] 98% | [2]; at 50.0 µM 92.1% | [3]; [7] 88% | [3]; [8] 99% | [3]; at 50.0 µM 92.5% | [4]; [7] 82% | [4]; [8] 99% | [4]; at 50.0 µM 88.7% | [5]; [7] 88% | [5]; [8] 99% | [5]; at 50.0 µM 91.2% | [6]; [7] 94% | [6]; [8] 98% | [6]; at 50.0 µM 93.2%

CC[n+]1c(/C=C/c2ccc(N(CCCl)CCCl)cc2)ccc2cc(Br)ccc21
active: [1]; [7] 97% | [1]; [8] 97% | [1]; at 50.0 µM 85.5% | [2]; [7] 96% | [2]; [8] 96% | [2]; at 50.0 µM 84% | [3]; [7] 98% | [3]; [8] 98% | [3]; at 50.0 µM 82.9% | [4]; [7] 90% | [4]; [8] 90% | [4]; at 50.0 µM 82% | [5]; [7] 96% | [5]; [8] 96% | [5]; at 50.0 µM 85.2% | [6]; [7] 96% | [6]; [8] 96% | [6]; at 50.0 µM 82.2%

Oc1c(Cl)cc(Cl)c2ccccc12.[Cu+2]
inactive: [1]; [7] -5% | [2]; [7] -34% | [3]; [7] -5% | [4]; [7] -1% | [4]; [8] 32% | [5]; [7] -2% | [6]; [7] 0%
active: [1]; [8] 91% | [1]; at 50.0 µM 99.3% | [2]; [8] 77% | [2]; at 50.0 µM 99.1% | [3]; [8] 91% | [3]; at 50.0 µM 99.2% | [4]; at 50.0 µM 98.7% | [5]; [8] 93% | [5]; at 50.0 µM 99.5% | [6]; [8] 93% | [6]; at 50.0 µM 99.2%

O=[N+]([O-])c1ccc([N+](=O)[O-])c2ccccc12
active: [1]; [8] 99% | [1]; at 50.0 µM 86.5% | [2]; [8] 99% | [3]; [8] 97% | [3]; at 50.0 µM 91.1% | [4]; [7] 82% | [4]; [8] 97% | [5]; [8] 95% | [5]; at 50.0 µM 85.7% | [6]; [8] 99%
inactive: [1]; [7] 37% | [2]; [7] 47% | [2]; at 50.0 µM 61.7% | [3]; [7] 61% | [4]; at 50.0 µM 67.9% | [5]; [7] 45% | [6]; [7] 31% | [6]; at 50.0 µM 22.8%
